Results from PubChem BioAssay (Tox21).
Results filed as inconclusive are left out. A number with no mark means an inactive call. The source made the active and inactive calls. Calls come from the whole dose curve; as a rule, active = well fitted activation curve with a large enough effect in the repeat runs; inconclusive = weak or mixed curves; inactive = flat fitted curve, though single readings scatter.

Molecular target: Nuclear receptor subfamily 1 group I member 2 (Homo sapiens) (UniProt O75469)
Test: Human pregnane X receptor (PXR) activation by small molecules, qHTS assay (AID 1346985); note: nearly all actives have a fitted effect of over 40% in size
Details: DPX-2 HepG2 CYP3A4-luciferase, 24 h; series mostly up to 38.3 µM; activation: at the top concentration
Source text: National Center for Advancing Translational Sciences [NCATS]
NIH Chemical Genomics Center [NCGC]
U.S. Environmental Protection Agency [EPA]
National Institutes of Environmental Health Sciences [NIEHS]
National Toxicology Program [NTP]
The Pregnane X receptor (PXR), a ligand activated nuclear receptor plays a critical role in the regulation of genes involved in drug metabolism and transporters. Activation of PXR may be involved in the unwanted adverse drug-drug interactions. […] Therefore, identification of compounds with the potential for PXR activation can be of importance in improving the efficacy of drugs with less toxicity and avoiding drug-drug interactions.
DPX-2 (Puracyp, Inc.) cell lines, used for screening against human PXR activation has HepG2 cells co-transfected with a PXR response element and a luciferase construct containing CYP3A4 promoter. Increase in luciferase activity can be used to identify the compounds that activate the PXR pathway.
DPX-2 cells were dispensed at 2,000 cells per well in 5uL of assay medium into white, solid-bottom 1536-well plates using a Multidrop Combi dispenser (Thermo Scientific). The assay plates were incubated at 37C for 5hr before transferring 23nL of test compounds dissolved in DMSO and positive control via Pintool station (Wako). The assay plates were incubated at 37C for 24hr. Then 5ul One-Glo assay reagent (Promega) was added to each plate by a Flying Reagent Dispenser (FRD, Aurora Discovery) and following 30 min incubation at room temperature, luciferase activity was quantified on a ViewLux plate reader (Perkin Elmer).
% is set by controls: 0 for no effect and ±100 for the full control effect; potency is the fitted concentration of half-maximal effect.

Q: CCC(C(N)=O)N1CCCC1=O (stereo unspecified) was tested. Which “activation” value did it give?
A: -7.19%

Q: How did the “activation” value turn out when Cc1ccc2c(c1)C1CN(C)CCC1N2 (stereo unspecified) was run?
A: -3.58%

Q: Which “activation” value does the source give for NC(=O)OCCCc1ccccc1 here?
A: -0.154%

Q: Which “activation” value does the source give for N#CN here?
A: -1.51%

Q: Which “activation” value does the source give for CC(C)[N+](C)(CCC(C(N)=O)(c1ccccc1)c1ccccc1)C(C)C here?
A: -3.99% [at 17.1 µM]

Q: How did the “activation” value turn out when ClCC1CO1 (stereo unspecified) was run?
A: 0.917%

Q: Which “activation” value does the source give for CC[C@@H](CO)NC(=O)[C@@H]1C=C2c3cccc4c3c(cn4C)C[C@H]2N(C)C1 here?
A: -1.28%

Q: For CN(C)C(=O)Oc1cc(OC(=O)N(C)C)cc(C(O)CNC(C)(C)C)c1 (stereo unspecified), which “activation” value is on record?
A: 1.63% [at 17.1 µM]

Q: Which “activation” value does the source give for CNC(=O)NC(O)C(Cl)(Cl)Cl (stereo unspecified) here?
A: -9.4%

Q: With CC1=C2[C@H]3OC(=O)[C@@H](C)[C@@H]3CC[C@@]2(C)C=CC1=O as the molecule, how does the Potency read?
A: 2820 nM (active)

Q: Which “activation” value does the source give for CCN(CC)CCOC(=O)C(O)(c1ccccc1)c1ccccc1 here?
A: 6.88%

Q: With CCOC(=O)CC(SP(=S)(OC)OC)C(=O)OCC (stereo unspecified) as the molecule, how does the “activation” value read?
A: 11.8%

Q: Cc1ccc(Cl)c(O)c1 was tested. Which “activation” value did it give?
A: 9.58%

Q: With Cn1c(CCCC(=O)O)nc2cc(N(CCCl)CCCl)ccc21 as the molecule, how does the “activation” value read?
A: 1.84%

Q: How did the “activation” value turn out when Cc1ccc(S(=O)(=O)N[C@@H](CCCCN)C(=O)CCl)cc1 was run?
A: 2.79%

Q: CC1NCCOC1c1ccccc1 (stereo unspecified) was tested. Which “activation” value did it give?
A: 2.52%

Q: CC(C)(O)C(Cl)(Cl)Cl was tested. Which “activation” value did it give?
A: 4.57%

Q: Which “activation” value does the source give for Cc1ccc(-c2nc3ccc(C)cn3c2CC(=O)N(C)C)cc1 here?
A: 9.12%

Q: For CC(C)(N)Cc1ccc(Cl)cc1, which “activation” value is on record?
A: 1.19%

Q: For C=C1CC[C@@]2(O)[C@H]3Cc4ccc(O)c5c4[C@@]2(CCN3CC2CC2)[C@H]1O5, which “activation” value is on record?
A: -7.58%

Q: C[C@@H](N)[C@@H](O)c1ccccc1 was tested. Which “activation” value did it give?
A: 1.09% [at 17.1 µM]

Q: How did the “activation” value turn out when ClC(Cl)(Cl)Cl was run?
A: -6.5%

Q: How did the “activation” value turn out when N[C@@H](Cc1ccc(Oc2cc(I)c(O)c(I)c2)c(I)c1)C(=O)O was run?
A: 5.62%

Q: For O=C(NC(O)C(Cl)(Cl)Cl)NC(O)C(Cl)(Cl)Cl (stereo unspecified), which “activation” value is on record?
A: -4.94%

Q: Which “activation” value does the source give for O=C1C2CC=CCC2C(=O)N1SC(Cl)(Cl)Cl (stereo unspecified) here?
A: 4.63%

Q: NC(=O)CS(=O)C(c1ccccc1)c1ccccc1 (stereo unspecified) was tested. Which “activation” value did it give?
A: 0.221%

Q: For CCC1(c2cccc(O)c2)CCCCN(C)C1 (stereo unspecified), which “activation” value is on record?
A: 11.1% [at 17.1 µM]

Q: Which “activation” value does the source give for CCCC(C)(COC(N)=O)COC(N)=O here?
A: 0.815%

Q: CCCCCCC(=O)CCCCCC/C=C/C[C@@H](O)[C@H](O)[C@@](N)(CO)C(=O)O was tested. Which “activation” value did it give?
A: -9.67%

Q: With COc1cccc([C@@]2(O)CCCC[C@@H]2CN(C)C)c1 as the molecule, how does the “activation” value read?
A: 2.67%

Q: For S=C=S, which “activation” value is on record?
A: -10.2%

Q: Which “activation” value does the source give for ClC1=C(Cl)C2(Cl)C(CBr)CC1(Cl)C2(Cl)Cl (stereo unspecified) here?
A: 21.6%

Q: How did the “activation” value turn out when N[C@@H]1C[C@H]1c1ccccc1 was run?
A: -2.9%

Q: How did the “activation” value turn out when CCCN1CCC[C@@H]2Cc3nc(N)ncc3C[C@H]21 was run?
A: -11.6%

Q: Which “activation” value does the source give for C=C(C)[C@H]1CN[C@H](C(=O)O)[C@H]1CC(=O)O here?
A: -7.09%

Q: For CC(=O)OCC1=C(C(=O)O)N2C(=O)[C@@H](N)[C@H]2SC1, which “activation” value is on record?
A: -14.8% [at 17.1 µM]
